# Data taken from PubChem BioAssay (NCI).
# About 83,000 compounds went through this panel and 20% of them were active in at least one assay; those are over-represented in the sample as a whole.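 96-well plates, one dose, 48 hours. Percent growth reported; active if below 10.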 A number with no mark means an inactive call. Calls of active or inactive are those of the source.
# Experiments:
# Test in all cases: NCI-60 one-dose screen, 48 h (100 = growth as untreated, 0 = no growth, -100 = all killed)
# Settings in all cases: 10 µM unless noted
# [1] = test system: HCT-15 colon
# [2] = test system: HT29 colon
# [3] = test system: SNB-75 CNS
# [4] = test system: SNB-19 CNS
# [5] = test system: U251 CNS
# [6] = test system: PC-3 prostate
# [7] = test system: SK-MEL-5 melanoma
# [8] = test system: UACC-62 melanoma
# [9] = test system: LOX IMVI melanoma
# [10] = test system: SK-MEL-28 melanoma
Compound,growth [1],growth [2],growth [3],growth [4],growth [5],growth [6],growth [7],growth [8],growth [9],growth [10]
C=CCCCN=C=S,55.4%,37.4%,64.2%,84.2%,79.5%,87%,95.1%,63.4%,53.8%,83.2%
CC(C)COC(C[N+](=O)[O-])C(Cl)(Cl)Cl (stereo not given),105%,106%,90.4%,106%,95.7%,91%,112%,101%,103%,99.4%
CCC(CC)CC1(C)CC2(C)CCOC2OO1 (stereo not given),104%,100%,98.8%,103%,102%,99.8%,98.5%,95.4%,102%,109%
COc1cc(C=Nc2cccc(C(=O)O)c2)ccc1N(CCCl)CCCl,97.8%,98.1%,101%,102%,100%,101%,98.7%,96.7%,101%,103%
C=CC12CCN(CC1)C(C(O)c1ccnc3ccc(OC)cc13)C2 (stereo not given),66.1%,11.9%,52.7%,98.5%,80.6%,66%,53.1%,92.8%,89%,85.1%
CC(C)CCC1(CCCl)C(=O)NC(=O)NC1=O,98.9%,109%,85.3%,97.7%,94.4%,98.8%,97.4%,97.6%,97%,98.4%
Cc1ccc(Nc2nc3c(s2)C2=CC[C@@H]4[C@H](CC[C@]5(C)C(=O)CC[C@@H]45)[C@@]2(C)CC3)cc1,17%,15%,28.7%,55.4%,33.4%,33%,56.6%,68.3%,21.3%,37.6%
N#Cc1c(Br)n(C2OC(CO)C(O)C2O)c2ncnc(N)c12 (stereo not given),43.9%,43.8%,76.2%,101%,69.4%,16.5%,95.9%,77.9%,57.2%,43.7%
[Cl][Hg][c]1cc[c]([Hg][Cl])o1,-47.3% (active),30.9%,54.4%,15.4%,-40.8% (active),51.3%,39.7%,47.1%,-10.3% (active),49.1%
C/C(Cc1ccc(Cl)cc1)=C(\c1ccc(OCCN2CCOCC2)cc1)c1ccc(OC(=O)Cc2ccccc2)cc1,91.1%,79.5%,89.6%,101%,97.4%,81.9%,95.6%,84.5%,97%,99.7%
COc1ccc(Nc2ccnc3cc(Cl)ccc23)cc1CN(CCCl)CCCl,-12.1% (active),1.34% (active),-10.8% (active),-0.124% (active),-11% (active),-4.22% (active),-88.4% (active),-87% (active),-51.6% (active),-38.3% (active)
O=[N+]([O-])c1cc([N+](=O)[O-])c(Nn2c3ccccc3c3ccccc32)c([N+](=O)[O-])c1,2.82% (active),-4.7% (active),-19.7% (active),25.8%,8.04% (active),-10.5% (active),-75.9% (active),-16.7% (active),7.47% (active),11.9%
CCCCCSC1C2C(=O)C(Br)=CC13CCNc1c(O)c4c5c(c13)=[N+]2CCC=5C=N4 (stereo not given),-47.6% (active),-31.8% (active),-88.8% (active),-65.5% (active),-73.3% (active),-0.922% (active),-95.2% (active),-51.2% (active),-71% (active),-18.2% (active)
COP(=O)(OC)C(O)c1ccc(Cl)cc1 (stereo not given),102%,96.1%,89.4%,110%,104%,94.3%,98.7%,101%,96.8%,109%
O=C(CCl)c1ccc([N+](=O)[O-])o1,-86.6% (active),-14.3% (active),51.3%,75.4%,7.98% (active),-23.8% (active),62.8%,33%,-81.8% (active),-64.6% (active)
CC12CCC3C(CCC4Cc5[nH]c6ccccc6c5CC43C)C1CCC2O (stereo not given),33.2%,10.7%,31.7%,28%,20.1%,34.5%,2.53% (active),31.8%,13.4%,54.8%
COC(=O)[C@@H](C)C[C@H](Cc1ccccc1)NC(=O)c1csc([C@@H](C[C@H](C(C)C)N(C)C(=O)[C@@H](NC(=O)CN(C)C)C2CC2)OC(C)=O)n1,14.6%,-24.4% (active),37.4%,41%,12.7%,25.9%,-47.6% (active),63.8%,8.77% (active),61.3%
COC(=O)[C@@H](C[C@H](Cc1ccccc1)NC(=O)c1csc([C@@H](C[C@H](C(C)C)N(C)C(=O)[C@@H](NC(=O)[C@H]2CCCCN2C)C(C)C)OC(C)=O)n1)NC(=O)OCc1ccccc1,9.05% [9.5 µM] (active),-19.6% [9.5 µM] (active),25.6% [9.5 µM],25.4% [9.5 µM],6.82% [9.5 µM] (active),32.2% [9.5 µM],-3.63% [9.5 µM] (active),27.1% [9.5 µM],14.7% [9.5 µM],-52.6% [9.5 µM] (active)
CCCC(C)C1(CC)C(=O)NC(=O)N(C)C1=O (stereo not given),107%,94.6%,98.8%,104%,92.1%,85.8%,89.1%,90.8%,98.6%,116%
CC(=O)O[C@H](C[C@H](C(C)C)N(C)C(=O)[C@@H](NC(=O)[C@H]1CCCCN1C)C(C)C)c1nc(C(=O)N[C@@H](Cc2ccccc2)C[C@H](C)C(=O)O)c(C)s1,16.5%,3.99% (active),49.6%,38.5%,8.94% (active),21.3%,-33.1% (active),48.1%,26.6%,62.7%
N#C[S-].[Au+].c1ccc(CN2[CH-]N(Cc3ccccc3)C(c3ccccc3)=C2c2ccccc2)cc1,13.8%,7.04% (active),43.6%,16.1%,5.57% (active),7.2% (active),-36.5% (active),3.87% (active),7.61% (active),20.8%
C/C(=C\c1cc(C(F)(F)F)nn1CCNC(=O)OC(C)(C)C)[C@@H]1C[C@@H]2O[C@]2(C)CCC[C@H](C)[C@H](O)[C@@H](C)C(=O)C(C)(C)[C@@H](O)CC(=O)O1,39.5%,23.6%,37.2%,65.4%,61.4%,32%,38.8%,40.7%,55.9%,79.2%
CCCCN1CCCC[C@@H]1C(=O)N[C@H](C(=O)N(C)[C@H](C[C@@H](OC(C)=O)c1nc(C(=O)NC2CCC(C(=O)OC)CC2)cs1)C(C)C)C(C)C (stereo not given in full),30.9%,14.8%,-4.95% (active),24%,15.5%,29.1%,38.4%,33.3%,35.6%,72.1%
CN1CCC(c2c[nH]c3ccccc23)C1 (stereo not given),102%,100%,95.5%,95.2%,98.2%,112%,130%,107%,88.2%,107%
CCC(O)(CN)c1ccccc1 (stereo not given),103%,95.6%,93.5%,106%,93.6%,87.5%,98.9%,100%,105%,115%
